Reference: PubChem BioAssay (NCATS)
Inconclusive results are not listed. A call without a number means that no potency is given here. The source made the active and inactive calls. Calls follow the shape of the dose curve; as a rule, active = well fitted inhibition curve with a large enough effect; inconclusive = small, poorly fitted or top-dose-only effect; inactive = no such curve, though single readings can be large or run the other way.

These compounds were tested against Tumor susceptibility gene 101 protein (Homo sapiens) (UniProt Q99816) (assay: qHTS Assay for Iinhibitors of HIV-1 Budding by Blocking the Interaction of PTAP/TSG101: Hit Validation (AID 651600; also: nearly all actives have a fitted effect of over 70% in size)). Conditions: PTAP peptide/TSG101 UEV interaction, biochemical assay; series mostly up to 57.5 µM.
Procedure, shortened: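 Fluorescence polarization binding assay: Tsg101 binding domain (10 uM) mixed with compounds and FITC-labeled PTAP peptide (50 nM) in HEPES pH 7.5, 0.15 M NaCl, 0.01% Tween 20, EDTA, TCEP; 20 min at r.t.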
Potency is read from the fitted curve at half-maximal effect.

Chain of Tumor susceptibility gene 101 protein (Homo sapiens) (Q99816 whole entry, looked up, the tested form may be a part): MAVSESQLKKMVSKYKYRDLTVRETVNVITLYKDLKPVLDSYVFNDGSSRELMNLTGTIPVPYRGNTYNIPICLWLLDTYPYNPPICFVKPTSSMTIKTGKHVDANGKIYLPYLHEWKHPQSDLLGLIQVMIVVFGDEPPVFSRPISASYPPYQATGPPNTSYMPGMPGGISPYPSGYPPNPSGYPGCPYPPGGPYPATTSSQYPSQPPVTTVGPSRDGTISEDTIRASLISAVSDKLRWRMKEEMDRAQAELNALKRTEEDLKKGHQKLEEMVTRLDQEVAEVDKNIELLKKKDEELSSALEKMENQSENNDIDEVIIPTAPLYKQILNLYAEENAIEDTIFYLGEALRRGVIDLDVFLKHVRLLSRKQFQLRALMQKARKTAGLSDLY

| SMILES | Potency |
| --- | --- |
| Nc1ccc2c(c1)C/C(=C/c1ccco1)C2=O | inactive |
| Cc1cc(C)c[n+](-c2[nH]c(=O)sc2/C=N/NC([S-])=Nc2ccccc2)c1 | 18.3 µM (active) |
| COC(=O)C[C@H]1c2cc(F)ccc2S(=O)(=O)N1c1ccccc1 | inactive |
| CCOC(=O)C1Nc2ccccc2C2C(O)C(O)CC12 (stereo not given) | inactive |
| Cn1cc(/C=C(\C#N)C(=O)Nc2ccccc2O)c2ccccc21 | inactive |
| O=C(CN1C(=O)NC(Cc2c[nH]c3ccccc23)C1=O)Nc1ccccc1C(F)(F)F (stereo not given) | inactive |
| CC(C)(C)c1ccc(C2C3=C(CCCC3=O)NC3=C2C(=O)c2ccccc23)cc1 (stereo not given) | inactive |
| CC1(C)CC(=O)C2=C(C1)OC(N)=C(C#N)C2c1cc2c(cc1[N+](=O)[O-])OCO2 (stereo not given) | inactive |
| COC(=O)CNc1c(-c2ccccc2)nc2ccc(Br)cn12 | inactive |
| Cc1ccc(N2C(=O)C3C(C(=O)c4ccccc4)=NN(c4ccccc4)C3C2=O)cc1 (stereo not given) | inactive |
| CC1=CC(=C(C#N)c2nc3ccccc3s2)C=C(C)N1CC1CCCO1 (stereo not given) | 16.3 µM (active) |
| CN1CCc2c(sc(NC(=O)CSc3ccc(F)cc3)c2-c2nc3ccccc3s2)C1 | inactive |
| Cc1c(N=C2N=C(NC(=O)c3ccc(F)cc3)c3ccccc32)c(=O)n(-c2ccccc2)n1C | inactive |
| COc1cccc2c1C(=O)c1c(O)c3c(c(O)c1C2=O)CC(O)(C(C)=O)CC3OC1CC(O)C(O)C(C)O1 (stereo not given) | 13 µM (active) |
| CCOC(=O)Cn1c(=NC(=O)c2ccc([N+](=O)[O-])s2)sc2ccccc21 | inactive |
| ClCc1nc2ccccc2n1Cc1ccccc1 | inactive |
| Cc1ccc(C(=O)Nc2ccc(C(=O)O)cc2)cc1S(=O)(=O)NCc1ccccc1 | inactive |
| COc1ccc(-c2cc(C(F)(F)F)c3c(N)c(C(=O)NCCSC)sc3n2)cc1 | inactive |
| COCCNC(=S)N/N=C/c1c2ccccc2cc2ccccc12 | inactive |
| Cc1cc(=O)c2c([nH]1)c(C)cc1[nH]c(C)c(C)c12 | inactive |

| SMILES | Potency |
| --- | --- |
| Nc1c(C(=O)C2CC2)sc2nc(-c3ccccc3)cc(C(F)(F)F)c12 | inactive |
| COc1ccc(/C=c2\s/c(=C/C(=O)c3ccc(C)cc3)[nH]c2=O)c(OC)c1 | inactive |
| O=c1[nH]c2c(s1)C=Nc1ccccc1N2 | 9.19 µM (active) |
| CN1CC=C2C(C#N)=C(N)C(C#N)(C#N)[C@H](c3ccoc3)[C@H]2C1 | inactive |
| N#Cc1c(C#N)c(O)c2ccccc2c1O | inactive |
| Cc1ccc(CNC(=O)C2CCCN(S(=O)(=O)c3c(C)[nH]c(=O)[nH]c3=O)C2)cc1 (stereo not given) | inactive |
| COc1ccc(CCn2c(NN=C(C)C)nc3c2c(=O)[nH]c(=O)n3C)cc1 | inactive |
| Cc1ccc(C2C=C(c3ccc(Cl)cc3)Nc3nc(NS(=O)(=O)c4ccccc4)nn32)cc1 (stereo not given) | inactive |
| CCC1CCCCN1C(=O)c1cc2cc(Br)ccc2oc1=O (stereo not given) | inactive |
| CCN(CC)c1ccc(/C=C(/C#N)c2nc3ccc(C)cc3[nH]2)c(OC(C)C)c1 | inactive |
| CCN(C(=O)c1sc2nc3n(c(=O)c2c1C)CCCC3)c1ccccc1F | inactive |
| Nc1nnnn1/N=C/c1cc(Cl)cc(Cl)c1O | 18.3 µM (active) |
| Cc1cc(Br)ccc1NC(=O)c1sc2nc3n(c(=O)c2c1C)CCCC3 | inactive |
| COc1ccc(NC(=O)c2cccc(-c3ccc(O)cc3)c2)cn1 | 20.6 µM (active) |
| CNc1c2cccc(C)c2nc2c(C(=O)NCCN(C)C)cccc12 | 16.3 µM (active) |
| Cc1cc2c(cc1C)NC(c1c(C)n(C)n(-c3ccccc3)c1=O)C1=C(CC(C)(C)CC1=O)N2 (stereo not given) | inactive |
| COc1ccc(-c2onc3ccc(Br)cc23)cc1 | inactive |
| O=C(CC1CC2CCC1C2)NCc1cccs1 (stereo not given) | inactive |
| O=c1oc2c3c4c(cc2c2c1CCC2)OCCN4CCC3 | inactive |
| O=C(CCN1C(=O)/C(=C/c2ccco2)SC1=S)Nc1ccc(O)cc1C(=O)O | inactive |
